Experimental data from PubChem BioAssay (NCI).
This is part of a sample that, as a whole, favours compounds with a hit. Of some 83,000 tested, about 20% had one in any assay.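 Treatment: one concentration, 48 hours, 96-well format. Scoring: percent growth, with anything below 10 considered active.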 Unmarked numbers belong to inactive results. The source made the active and inactive calls.

Test system: HL-60(TB) leukemia
Test: NCI-60 one-dose screen, 48 h (100 = growth as untreated, 0 = no growth, -100 = all killed)
Conditions: 10 µM unless noted

| Structure (SMILES) | growth |
| --- | --- |
| N#Cc1cncc(-c2ccc3ncnc(Nc4cccc(Cl)c4)c3c2)c1 | 97.2% |
| COc1cc(C)c2c(=O)c3c(oc2c1)C(=O)c1c(O)c(OC)cc(O)c1C3=O | -45.4% (active) |
| OCc1cn(-c2ccc(Cl)cc2)nc1-c1ccc(O)cc1 | 51.7% |
| COC(=O)Nc1nc2ccc(C3(c4ccc(F)cc4)OCCO3)cc2[nH]1 | -25.1% (active) |
| CC(C)(C)NC/C(=C\c1ccccc1)C(=O)c1ccccc1 | 1.97% (active) |
| Cc1nn(-c2ccc(Cl)cc2)c(=O)n1CCN1CCOCC1 | 105% |
| O=C(/C=C/c1cccnc1)NCCCCC1CCCN(C(=O)c2ccccc2)C1 (stereo not drawn) | 63.6% |
| CCOC(=O)c1nnn(-c2no[n+]([O-])c2-c2ccc(OC)cc2)c1COc1cccc2cccnc12 | -18.3% (active) |
| Clc1ccc2c(NCCN3CCN(c4ccnc(N5CCCC5)n4)CC3)ccnc2c1 | 37.4% |
| Cn1cc(-c2noc(-c3cn(C)c4ncc(F)cc34)n2)c2cc(Br)ccc21 | 93.8% |
| O=c1[nH]c(-c2ccccn2)nc2sc3c(c12)CCCCC3 | 21.8% |
| CCN(CC)c1cc(N)c(Cc2c(N)cc(N(CC)CC)cc2Cl)c(Cl)c1 | -8.28% (active) |
| CCCCCCOc1ccc(/C=N/NC(N)=S)cc1 | 8.79% (active) |
| COc1ccc(-c2nn(-c3ccc(NC(=O)c4cc(Cl)cc(Cl)c4)cc3)cc2-c2ccncc2)cc1Cl | 20.3% |
| NCC(=O)CCC(=O)O | 132% |
| COC(=O)c1c2c(c[n+]([O-])c1C)C(=O)C=CC2=O | 28.1% |
| O=C(Nc1ccccc1)NS(=O)(=O)c1c[nH]c(=S)[nH]c1=O | 77.8% |
| O=C(CCl)NNc1nccc(Nc2ccc(S(=O)(=O)Nc3ccncc3)cc2)n1 | 36.5% |
| COc1cc2nc(SCc3cc(OC)c(OC)c(OC)c3)n(Cc3ccccc3)c(=O)c2cc1OC | 11.9% |

| Structure (SMILES) | growth |
| --- | --- |
| Nc1cc(C(F)(F)F)c(-c2cc(N3CCOCC3)nc(N3CCOCC3)n2)cn1 | -41.3% (active) |
| C[C@]12CCC3c4ccc(O)cc4C[C@@H](CCCCCCCCCS(=O)CCCC(F)(F)C(F)(F)F)C3C1CC[C@@H]2O (stereo partly drawn) | 73.3% |
| COc1ccccc1CNCCCCCCCCCCCCN1C(=O)c2ccc3c4c(ccc(c24)C1=O)C(=O)N(CCCCCCCCCCCCNCc1ccccc1OC)C3=O | 85.8% |
| O=[N+]([O-])c1ccccc1Sc1ccccc1[N+](=O)[O-] | 111% |
| Oc1ccc(-c2[nH]c3ccccc3c2-c2nc3ccccc3o2)cc1 | 80.8% |
| CCC(c1ccc(OC)cc1)C(CC)c1ccc(O)c(CN2CCN(C)CC2)c1 (stereo not drawn) | 55.3% |
| Nc1ccccc1NC(=O)CCCCCCC(=O)Nc1ccc2c(c1)/C(=C/c1ccc[nH]1)C(=O)N2 | -10.2% (active) |
| C=C(CNCCc1ccc(O)cc1)[C@@H]1CC[C@]2(CO)CC[C@]3(C)[C@H](CC[C@@H]4[C@@]5(C)CCC(=O)C(C)(C)[C@@H]5CC[C@]43C)[C@@H]12 | -41.5% (active) |
| C=CCC(OC(C)=O)c1ccc(OC)c(OC)c1 (stereo not drawn) | 116% |
| CC1=C([Se]CC(OC(=O)[C@@H](CO)NC(=O)OC(C)(C)C)C(=O)NCCCCCC(=O)OCc2ccccc2)C(=O)c2ccccc2C1=O (stereo partly drawn) | -32.9% (active) |
| CCOP(=O)(NC(c1ccccc1)c1ccccc1)OCC | 101% |
| O=C(NCCNc1nccc(-c2c(-c3cccc(O)c3)nc3sccn23)n1)c1ccccc1 | 93.3% |
| COc1cc2c(cc1-c1c(C)noc1C)ncc1nc(C3CCCCC3)n([C@H](C)COC(F)F)c12 | 31% |
| O=C(O)c1cn(C2CC2)c2cc(N3CCN(Cc4nc5c(cnn5-c5ccc([N+](=O)[O-])cc5)c(=O)[nH]4)CC3)c(F)cc2c1=O | 92.8% |
| C=CC(=O)Nc1cccc(-c2nc(SC)nc(NCCc3ccc(OC)c(OC)c3)c2C#N)c1 | 25.6% |
| C[N+](C)(C)c1ncnc2[n-]cnc12 | 103% |
| CC#CC(=O)N1CCC[C@H]1c1nc(-c2ccc(C(=O)Nc3ccccn3)cc2)c2c(N)nccn12 | 130% |
| Cc1ccc(-c2cc(-c3cccnc3)[nH]c(=O)c2C#N)cc1 | 99% |
| COc1cc(C2CC(c3ccc(Cl)cc3)=NN2C=O)ccc1Oc1ccnc2cc(Cl)ccc12 (stereo not drawn) | 85.9% |
